The results in this text go back to PubChem BioAssay AID1851 (National Center for Advancing Translational Sciences (NCATS), 2009).

The whole screen tested about 16,000 compounds, of which about 5,800 (36%) were called active. Roughly 23% stayed inconclusive and do not appear here. The list shows a part of the results. A number with no mark means an inactive call. Calls follow the shape of the dose curve; as a rule, active = well fitted curve in the direction sought with a large enough effect; inconclusive = small, poorly fitted or top-dose-only effect, or effect the other way; inactive = no such curve, though single readings can be large or run the other way.
% is scaled to controls: 0 for no effect and ±100 for the full control effect.

Cytochrome P450 2C19 (Homo sapiens), sequence (P33261 whole entry, looked up): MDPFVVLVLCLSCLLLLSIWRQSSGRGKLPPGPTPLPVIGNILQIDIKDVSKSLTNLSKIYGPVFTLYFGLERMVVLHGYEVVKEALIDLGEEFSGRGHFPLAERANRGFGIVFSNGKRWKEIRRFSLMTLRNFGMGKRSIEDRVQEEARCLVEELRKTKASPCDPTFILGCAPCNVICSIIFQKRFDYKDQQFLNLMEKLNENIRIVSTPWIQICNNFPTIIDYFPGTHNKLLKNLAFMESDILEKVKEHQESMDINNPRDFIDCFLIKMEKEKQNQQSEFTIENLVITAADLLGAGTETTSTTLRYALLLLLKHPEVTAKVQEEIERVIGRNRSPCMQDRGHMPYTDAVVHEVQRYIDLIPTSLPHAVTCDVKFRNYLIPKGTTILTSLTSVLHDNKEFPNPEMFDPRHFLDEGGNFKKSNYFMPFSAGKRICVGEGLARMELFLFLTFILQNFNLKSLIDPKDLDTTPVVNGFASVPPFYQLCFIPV

This experiment concerns the target Cytochrome P450 2C19 (Homo sapiens) (UniProt P33261). The experiment in a line: Cytochrome panel assay with activity outcomes. The conditions noted are these: recombinant CYP, pro-luciferin dealkylation, luminescence, p450-cyp2c19; series mostly up to 57.1 µM.
In the case of `N#Cc1cccc(-c2nc3cnc(Nc4ccccc4)nc3n(C[C@H]3CCCO3)c2=O)c1`, the AC50 entry was “inactive”.

Regarding `CC(C)=CCC/C(C)=C/CO/N=C1/C[C@@H](O)[C@@H](O)[C@@H]2[C@@H]3C(=O)N(C[C@@H]4CCCO4)C(=O)[C@H]3CC[C@H]12`, the activity, negative = inhibition is -12% [at 11.4 µM]. On the same count and under the same terms, then `NC(=O)c1nnn(Cc2cc(Cl)c(C(=O)c3ccc(Cl)cc3)c(Cl)c2)c1N`, with -30.1% [at 11.4 µM]. In the case of `CCc1ccc(N/C(SCc2ccccc2C)=C(/C#N)C(=O)NCc2ccco2)cc1`, the half-maximal activity concentration (AC50) was 2.82 µM (active).

In the case of `COc1ccc(Oc2nccc(-c3ccc(F)cc3)c2C#N)cc1`, the AC50 result was “inactive”. Same read-out and setting: under `COc1ccccc1CNC(=O)CSc1nc2nc(C)cc(C)n2n1` stands 10 µM (active). On to `O=C(O)c1cc(-c2ccc(-c3ccc(-c4cc(C(=O)O)c5cc(Cl)ccc5n4)cc3)cc2)nc2ccc(Cl)cc12`, for which the activity, negative = inhibition was -23.2% [at 11.4 µM]. With `CCOC(=O)c1c(-c2ccccc2)nc2c(C)cccn12`, the concentration at half-maximal activity (AC50) was 15.8 µM (active). Same read-out and setting: under `COc1cccc(NC(=O)Cc2c(C(=O)O)[nH]c3ccccc23)c1` stands “inactive”; under `c1ccc(C2OCC3(CO2)COC(c2ccccc2)OC3)cc1` (stereo not drawn), 2.51 µM (active); under `NCCSc1nc2ccccc2s1`, 1.58 µM (active). `CC(C)NC[C@H](O)c1cc(O)cc(O)c1`: the AC50 entry is “inactive”. On the same count and under the same terms, then `Nc1ccn([C@@H]2CC[C@H](CO)O2)c(=O)n1`, with “inactive”. Same read-out and setting: then `N[C@H](C(=O)O)[C@@H]1C[C@@H]1C(=O)O`, with “inactive”. The same measure, in the same setting: under `O=c1cnc2cnc(N3CCOCC3)nc2n1C1CC1` stands “inactive”; under `N#CC(c1ccc(Cl)cc1)c1nc2ccccc2nc1C(F)(F)F` (stereo not drawn), 0.562 µM (active); under `CCOC(=O)C1=C(C)N=C2c3ccccc3C(=O)C2C1c1ccc(C)cc1` (stereo not drawn), 1 µM (active). For `O=c1c(-c2nnc(SCc3ccc(Cl)c(Cl)c3)o2)cccn1Cc1ccccc1`, the AC50 is 1.41 µM (active). In the case of `CCOc1ccccc1Nc1nc(-c2sc(NC(=O)c3ccccc3)nc2C)cs1`, the AC50 is 3.16 µM (active). Same read-out and setting: under `O=C(c1cnccn1)N1CCC2(CCCN(c3ccccc3)C2)CC1` stands 0.501 µM (active); under `Cn1nc(-c2ccc(N3CCOCC3)c(NS(=O)(=O)c3ccc(Cl)cc3)c2)c2ccccc2c1=O`, 0.708 µM (active); under `FC(F)(F)c1cc(CN2CCCC3(CCNCC3)C2)cc(C(F)(F)F)c1`, “inactive”. On the same count and under the same terms, under `CCOC(=O)CSc1n[nH]c(NC(=O)c2cccc(C)c2)n1` stands 5.01 µM (active). Still for that read-out and setting: then `c1ccc(CNc2ccnc(-c3cccnc3)n2)cc1`, with 2.51 µM (active); and `N#Cc1cccc(NC(=O)N2CCCC3(CCN(C(=O)c4cnccn4)CC3)C2)c1`, with “inactive”; and `Cc1cccc(CNc2ccnc(-c3cccnc3)n2)c1`, with 2.51 µM (active). Take `CCCc1cc(=O)[nH]c(SCc2cc(Cl)ccc2OC(F)F)n1`: the AC50 was 2.82 µM (active). On to `CC(=O)OC[C@@H]1O[C@H](CCO/N=C(\C)CCC(=O)OC[C@@H]2O[C@H](C#Cc3ccccc3)C=C[C@@H]2Oc2ccc(C)cc2)C=C[C@@H]1OC(C)=O`, for which the activity, negative = inhibition was -44.9% [at 11.4 µM].

The AC50 is the midpoint of the concentration-response curve, whichever way the signal moves.
